Assay results as given in PubChem BioAssay (EPA / NIEHS).
Activity calls are given as the source filed them. The calls were made as follows: active = hit-call score of the fitted dose curve at least 0.9, where 1 is the maximum; inactive = score below 0.9.

test: APR_HepG2_StressKinase_24hr: Apredica 24-hour HepG2 Assay for Stress Kinase (AID 2282922); conditions: HepG2 stress kinase (phospho-c-Jun) imaging, actives raise or lower the signal
Experimental: APR_HepG2_24hr is a cell-based, multiplexed-readout assay that uses HepG2, a human liver cell line, with measurements taken at 24 hours after chemical dosing in a 384-well plate.APR_HepG2_StressKinase_24hr is one of 10 assay component(s) measured or calculated from the APR_HepG2_24hr assay. It is designed to make measurements of enzyme activity, a form of enzyme reporter, as detected with fluorescence intensity signals by HCS Fluorescent Imaging technology.Data from the assay component APR_HepG2_StressKinase_24hr was analyzed into 1 assay endpoint. This assay endpoint, APR_HepG2_StressKinase_24hr, was analyzed with bidirectional fitting relative to DMSO as the negative control and baseline of activity. Using a type of enzyme reporter, measures of protein for gain or loss-of-signal activity can be used to understand the signaling at the pathway-level as they relate to the gene . Furthermore, this assay endpoint can be referred to as a primary readout, because this assay has produced multiple assay endpoints where this one serves a signaling function. To generalize the intended target to other relatable targets, this assay endpoint is annotated to the cell cycle intended target family, where the subfamily is stress response.
Cells were treated with dimethyl sulfoxide (DMSO) as a solvent control at a final concentration of 0.5% v/v or with compounds in DMSO with a resulting final DMSO concentration of 0.5% v/v. Compound treatment was done at concentrations of 0.39, 0.78, 1.56, 3.12, 6.24, 12.5, 25, 50, 100, and 200 uM in duplicate on each plate. Cells were treated with compounds for 1, 24, or 72 hr. Carbonyl […] m-chloro-phenylhydrazone (CCCP) and taxol were used as positive controls for mitochondrial function and cytoskeletal stability, respectively; DMSO served as the negative control for this experiment. Cells were fixed by the direct addition of 50 uL formaldehyde in Hank's Balanced Salt Solution (HBSS) to a final concentration of 3.7%. After incubation in the fixation medium for 30 min at room temperature (293-298 K), cells were rinsed twice with HBSS and treated with cell permeabilization buffer (16 uL of 0.5% Triton X-100) for 10 min at room temperature (293-298 K) before labeling. For mitochondrial membrane potential and mitochondrial measurements, pre-fixed cells were incubated with 50 uL of MitoTracker Red CMXRos (Invitrogen) at a concentration of 250 nM for 30 min before fixation. In the remaining cases, post-fixed cells were labeled by incubation with a multiplexed mixture of primary antibodies in HBSS for 60 min at room temperature (293-298 K) to detect immunoreactivity of c-Jun (1:500), phospho-histone H3 (1:100), phospho-histone H2A.x (1:200), p53 (1:400), alpha-tubulin (1:200) and Hoechst 33342 (2 ug/mL). Cells were labeled for multiplexed imaging on two separate plates: a) Hoechst 33342, MitoTracker Red, phospho-histone H3, and alpha-tubulin, and b) Hoechst 33342, phospho-histone H2A.x, and c-Jun. A final rinse with HBSS (50 uL) was performed before analysis. The primary and secondary antibodies for the proteins were phospho-histone H3 (rabbit anti-phospho-histone H3 and FITC-donkey anti-rabbit IgG), phospho-histone H2A.x (mouse anti-phospho-histone H2A.x and FITC-donkey anti-mouse IgG), c-Jun (rabbit anti-phospho-c-Jun and Cy3-donkey anti-rabbit IgG), p53 (sheep anti-p53 and Cy5-donkey anti-sheep IgG), alpha-tubulin (mouse anti-alpha-tubulin and Cy5-donkey anti-mouse IgG). These antibodies are available as the CellCiphr HepG2 assay kit (Millipore).Digital images of each well were captured using a Cellomics ArrayScan VTI (Thermo Scientific Cellomics) (0.8 NA objective, 0.63x optical coupler, and XF-93 filter set) at 20x magnification. The images were acquired using the autofocus feature of the ArrayScan instrument, which entails the following steps. First, the camera focuses on channel 1 (Hoechst 33342), where nuclei are identified. Second, a Z offset of 1 um is used for capturing mitochondria (MitoTracker Red). […]

| Structure (SMILES) | outcome |
| --- | --- |
| CCOP(=S)(OCC)Oc1ccc([N+](=O)[O-])cc1 | inactive |
| CCc1cnc(C2=NC(C)(C(C)C)C(=O)N2)c(C(=O)O)c1 (stereo not given) | inactive |
| Nc1nc(N)nc(NC2CC2)n1 | inactive |
| CN(C)NC(=O)CCC(=O)O | inactive |
| CCCCOC(=O)c1ccccc1C(=O)O | inactive |
| CC(C1CC1)C(O)(Cn1cncn1)c1ccc(Cl)cc1 (stereo not given) | inactive |
| CCOP(=S)(OCC)Oc1cc(C)nc(C(C)C)n1 | inactive |
| CCCSP(=O)(OCC)Oc1ccc(Br)cc1Cl (stereo not given) | inactive |
| S=C1NCCN1 | inactive |
| CC(=NC#N)N(C)Cc1ccc(Cl)nc1 | inactive |
| CCOP(=O)(OCC)Oc1cc(C)nc(C(C)C)n1 | inactive |
| CSc1nnc(C(C)(C)C)c(=O)n1N | inactive |
| CCc1cccc(C)c1N(C(=O)CCl)C(C)COC (stereo not given) | inactive |
| CCNc1nc(Cl)nc(NC(C)(C)C#N)n1 | inactive |
| Nc1c(Cl)cc([N+](=O)[O-])cc1Cl | inactive |
| CCCCN(CC)c1c([N+](=O)[O-])cc(C(F)(F)F)cc1[N+](=O)[O-] | inactive |
| COP(=O)(NC(C)=O)SC (stereo not given) | inactive |
| COP(=O)(OC)C(O)C(Cl)(Cl)Cl (stereo not given) | inactive |
| CSC1=N[C@@](C)(c2ccccc2)C(=O)N1Nc1ccccc1 | inactive |
| CCC(=O)Nc1ccc(Cl)c(Cl)c1 | inactive |

| Structure (SMILES) | outcome |
| --- | --- |
| O=c1ccc(=O)[nH][nH]1 | inactive |
| COP(=O)(OC)SCn1c(=O)oc2cc(Cl)cnc21 | inactive |
| CC(C)=CC1C(C(=O)OCN2C(=O)C3=C(CCCC3)C2=O)C1(C)C (stereo not given) | inactive |
| CCCSP(=O)(OCC)SCCC | inactive |
| CN(C)[C@@H]1C(=O)C(C(N)=O)=C(O)[C@@]2(O)C(=O)C3=C(O)c4c(O)cccc4[C@@](C)(O)[C@H]3[C@H](O)[C@@H]12 | inactive |
| CC1(C(=O)Nc2ccc(O)c(Cl)c2Cl)CCCCC1 | inactive |
| O=[N+]([O-])c1cc(C(F)(F)F)c(Cl)c([N+](=O)[O-])c1Nc1ncc(C(F)(F)F)cc1Cl | inactive |
| CNC(=O)Oc1cccc2c1OC(C)(C)O2 | inactive |
| CNC(=O)ON=C(C)SC | inactive |
| COc1cc(OC)nc(Sc2cccc(Cl)c2C(=O)O)n1 | inactive |
| CCOP(=S)(OCC)Oc1ccc2c(C)c(Cl)c(=O)oc2c1 | inactive |
| N#CSCSC#N | inactive |
| CC(C)[C@H](C(=O)O[C@H](C#N)c1cccc(Oc2ccccc2)c1)c1ccc(Cl)cc1 | inactive |
| CON=C(C(=O)OC)c1ccccc1CON=C(C)c1cccc(C(F)(F)F)c1 | inactive |
| CNc1cnn(-c2cccc(C(F)(F)F)c2)c(=O)c1Cl | inactive |
| CCOP(=O)(SC(C)CC)N1CCSC1=O (stereo not given) | inactive |
| C[N+]1(C)CCCCC1 | inactive |
| Cc1ccn2nc(S(=O)(=O)Nc3c(F)cccc3F)nc2n1 | inactive |
| C=C(C)[C@H]1Cc2c(ccc3c2O[C@@H]2COc4cc(OC)c(OC)cc4[C@@H]2C3=O)O1 | inactive |
| CCOP(=S)(Oc1cnc(C(C)(C)C)nc1)OC(C)C (stereo not given) | inactive |
